# Screening results (PubChem)
# Compounds with a hit are over-represented: about 2.8% of the library has one in this group of screens.
# LMP1 NFkB inh: inhibitors of Epstein-Barr LMP1-induced NF-kappaB reporter; 350,000 compounds, 0.69% hits; inhibition, % at 12.5 µM; AID 504558; LMP1-induced NF-kappaB luciferase reporter cells, luminescence; in the data active = inhibition above about 41%; inconclusive = no clear call, values can overlap the other calls;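 also: 0% = neutral control wells and 100% = reference inhibitor control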
# N-glyco inh: N-linked glycosylation inhibition; D54 ERlucT glycosylation luciferase reporter, 24 h; percent of 100 nM tunicamycin response; 360,000 compounds, 0.23% hits; reporter increase, % at 12.5 µM;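 active = mean luciferase reporter signal, scaled so untreated is 0 and the glycosylation-blocking control 100, at or above a set limit in every replicate; inconclusive = mean reaches the limit but not every replicate does; inactive = mean below the limit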;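 also: luciferase carries N-glycosylation sites so blocking glycosylation raises the light; 0% = median of neutral control wells and 100% = median of 100 nM tunicamycin wells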
# PAX8 reporter: inhibitors of PAX8 transcriptional activity in RMG-I cells; 360,000 compounds, 1.2% hits; AID 652154; RMG-I TPO-luciferase reporter, SteadyGlo, 24 h; inhibition, % at 12.6 µM;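 active = mean replicate inhibition at least 60% with every replicate also reaching 60%; inconclusive = only one of the two criteria is met; inactive = mean below 60% and not all replicates reaching 60%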;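 also: luciferase light reporting Pax8 driven TPO promoter activity; plate controls were median of neutral control wells for no effect and mitoxantrone controls for full effect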
# Shn3 inh set2: Schnurri-3 reporter inhibition in Clone20 osteoblasts | Clone20 osteoblast Shn3 3'UTR firefly luciferase, 24 h | inhibition, % at 12.5 µM | 360,000 compounds, 0.52% hits;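 active = mean inhibition of at least 75% with every replicate also reaching 75%; inconclusive = mean inhibition at least 75% but some replicate below; inactive = mean inhibition below 75%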;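 also: 0% = median of neutral control wells and 100% = pilot-screen positive control compound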
# NSD2 inh: inhibitors of human histone methyltransferase NSD2; O96028; 310,000 compounds, 0.54% hits; NSD2 peptide methylation, AlphaScreen, 120 min; AID 743445; inhibition, % at 12.5 µM; in the data active = inhibition above about 50%
# Target sequence (O96028 whole entry, looked up): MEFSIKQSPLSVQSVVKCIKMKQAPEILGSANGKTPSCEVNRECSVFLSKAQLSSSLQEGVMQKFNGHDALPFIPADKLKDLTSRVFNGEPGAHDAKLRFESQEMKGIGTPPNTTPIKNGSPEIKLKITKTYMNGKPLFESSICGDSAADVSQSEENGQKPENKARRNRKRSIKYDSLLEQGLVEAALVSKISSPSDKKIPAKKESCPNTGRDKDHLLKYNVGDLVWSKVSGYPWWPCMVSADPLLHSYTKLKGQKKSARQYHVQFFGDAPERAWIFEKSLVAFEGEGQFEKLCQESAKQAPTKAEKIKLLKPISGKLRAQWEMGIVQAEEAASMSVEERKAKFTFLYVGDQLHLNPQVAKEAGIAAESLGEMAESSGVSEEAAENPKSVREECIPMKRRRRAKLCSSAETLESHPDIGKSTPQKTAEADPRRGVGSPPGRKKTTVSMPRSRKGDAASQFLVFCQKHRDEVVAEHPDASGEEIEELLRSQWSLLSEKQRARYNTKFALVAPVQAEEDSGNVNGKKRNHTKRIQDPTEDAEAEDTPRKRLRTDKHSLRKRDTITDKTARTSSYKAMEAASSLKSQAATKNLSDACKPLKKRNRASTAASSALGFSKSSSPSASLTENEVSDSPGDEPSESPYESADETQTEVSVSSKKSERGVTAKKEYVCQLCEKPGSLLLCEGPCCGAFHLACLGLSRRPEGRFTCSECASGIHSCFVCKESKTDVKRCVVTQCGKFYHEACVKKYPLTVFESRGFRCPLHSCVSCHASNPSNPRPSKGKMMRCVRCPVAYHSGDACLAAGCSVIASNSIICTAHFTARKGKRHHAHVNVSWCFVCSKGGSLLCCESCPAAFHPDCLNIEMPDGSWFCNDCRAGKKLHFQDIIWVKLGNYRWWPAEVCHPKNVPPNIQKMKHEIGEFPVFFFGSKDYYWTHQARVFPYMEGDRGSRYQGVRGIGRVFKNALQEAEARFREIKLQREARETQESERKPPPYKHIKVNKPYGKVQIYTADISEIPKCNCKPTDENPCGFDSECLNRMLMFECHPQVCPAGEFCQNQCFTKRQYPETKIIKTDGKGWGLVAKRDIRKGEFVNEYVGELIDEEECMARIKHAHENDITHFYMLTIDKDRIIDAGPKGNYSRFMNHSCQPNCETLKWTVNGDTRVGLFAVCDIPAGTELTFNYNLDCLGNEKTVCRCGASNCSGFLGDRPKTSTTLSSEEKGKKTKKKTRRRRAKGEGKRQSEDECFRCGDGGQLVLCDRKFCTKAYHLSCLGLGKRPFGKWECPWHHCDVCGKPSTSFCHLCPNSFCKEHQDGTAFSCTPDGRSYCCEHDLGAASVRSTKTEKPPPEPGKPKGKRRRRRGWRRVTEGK
# HIV Env fusion: blocks HIV Env-driven cell-cell fusion; HeLa-JRFL Env/CEM21 cell fusion, luciferase; inhibition, % at 12.3 µM; 360,000 compounds, 1.1% hits; AID 651610;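 active = mean replicate inhibition score of at least 50 and every replicate individually at or above 50; inconclusive = only one of the two criteria met; inactive = mean below 50 and not all replicates reaching 50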;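 also: 0% = plate neutral controls and 100% = maraviroc near 300 nM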
# Numbers without * were called inactive; ? = inconclusive; . = no result shown; ! = not active in a repeat; [ ] = dose if it differs, or a comment.
SMILES,LMP1 NFkB inh,N-glyco inh,PAX8 reporter,Shn3 inh set2,NSD2 inh,HIV Env fusion
Cc1noc(C)c1NC(=O)Nc1cccc2c1O[C@@H](CN(C)Cc1ccccc1)[C@@H](C)CN([C@@H](C)CO)C2=O,.,.,-8,.,.,-4[16.7 µM]
Oc1c(Cl)cc(Cl)cc1/C=N/Nc1ncc(Br)cn1,?,-5,21,90*,-5,8
CN(C)C(=O)C[C@H]1C[C@@H]2c3cc(NS(=O)(=O)c4ccc(F)cc4)ccc3O[C@@H]2[C@@H](CO)O1,.,.,-4,.,.,90*[16.7 µM]
Cc1ccc(S(=O)(=O)Nc2ccc3c(c2)C(=O)N([C@H](C)CO)C[C@H](C)[C@@H](CN(C)C(=O)c2ccncc2)OCCCC[C@@H](C)O3)cc1,.,.,-21,.,.,-12[16.7 µM]
Cc1nc2c(-c3ccc(F)cc3)c(C)nn2c(C)c1CCC(=O)Nc1ccccc1,0,0,22,1,.,63*
COc1ccc(NC(=O)N2C[C@@H]3N[C@H](C2)C3c2ccc(-c3ccncc3)cc2)cc1 (stereo not given in full),.,.,-4,.,.,.
C[C@@H]1CN([C@@H](C)CO)C(=O)CCCn2cc(nn2)CO[C@@H]1CN(C)Cc1ccc(C(F)(F)F)cc1,.,.,8,.,.,.
C=CCn1c(-c2csc(-c3ccccc3)n2)n[nH]c1=S,5,1,.,-2,3,.
CCCC(=O)Nc1ccc2c(c1)C(=O)N(C)C[C@@H](OC)[C@@H](C)CN(Cc1ccccc1)[C@H](C)CO2,.,.,.,.,.,-39[16.7 µM]
C[C@@H]1CN([C@H](C)CO)S(=O)(=O)c2ccc(C#Cc3cccc(F)c3)cc2O[C@@H]1CN(C)C(=O)NC1CCCCC1,.,.,83*,.,.,14[16.7 µM]
C[C@H](O)C#Cc1cnc2c(c1)C(=O)N([C@@H](C)CO)C[C@@H](C)[C@H](CN(C)CC1CCCCC1)O2,.,.,4,.,.,.
C[C@@H]1CN([C@@H](C)CO)C(=O)c2cc(NC(=O)Nc3ccc4c(c3)OCO4)ccc2O[C@@H]1CN(C)C(=O)Nc1ccc(C(F)(F)F)cc1,.,.,77*,.,.,-5[16.7 µM]
COc1ccc(Cl)cc1NC(=O)CN(C)CC(=O)Nc1cc(OC)c(OC)c(OC)c1,11,33*,20,24,0,3
O=C(COC(=O)[C@H](Cc1c[nH]c2ccccc12)NC(=O)c1cccs1)NCc1ccccc1,-12,2,66*,-12,-1,.
C[C@H](CO)N1C[C@H](C)[C@@H](CN(C)S(=O)(=O)c2ccc(F)cc2)Oc2ccc(N(C)C)cc2C1=O,.,.,7,.,.,.
Cc1ccc(C(=O)c2ccccc2C(=O)OCC(=O)NCCc2ccc(Cl)cc2Cl)cc1,1,0,10,20,-1,-9
C[C@H]1CN([C@@H](C)CO)S(=O)(=O)c2ccc(Br)cc2O[C@H]1CN(C)S(=O)(=O)c1ccc(F)cc1,.,.,9,.,.,63*[16.7 µM]
CCCNC(=O)Nc1ccc2c(c1)OC[C@H](C)N(C(=O)C1CCC1)C[C@H](C)[C@H](OC)CN(C)C2=O,.,.,0,.,.,.
CC=Cc1ccc2n(c1=O)C[C@H]1[C@H](CO)[C@@H](C(=O)N[C@H](C)c3ccccc3)[C@@H]2N1Cc1ccccc1 (mixture of isomers),.,.,-9,.,.,.
CC[C@]1(C(=O)OC)[C@H]2C(=O)N(Cc3ccccc3)C(=O)[C@H]2[C@H]2CN=C(SCc3ccc(C)cc3)N21,-5,3,5,8,.,69*
COc1ccc(NC(=O)COC(=O)Cc2c[nH]c3ccccc23)cc1OC,70*,-1,13,-4,-3,10
C[C@@H](O)C#Cc1cnc2c(c1)C(=O)N([C@@H](C)CO)C[C@H](C)[C@H](CN(C)C(=O)c1ccccc1)O2,.,.,.,.,.,-8[16.7 µM]
O=C(c1ccc(Cl)cc1)N1CCCCC(Sc2nnc(-c3ccc4c(c3)OCO4)o2)C1=O (stereo not given),75*,-18,70*,70,.,60*
C[C@H](CO)N1C[C@H](C)[C@H](CN(C)Cc2ccc(-c3ccccc3)cc2)Oc2ncc(C#CCN(C)C)cc2C1=O,.,.,.,.,.,9[16.7 µM]
CC(C)(C)N1C(=O)[C@H]2[C@@H](c3ccc(Br)cc3)N3C(=O)N(c4ccccc4)C(=O)[C@@]3(C)[C@H]2C1=O,-7,0,5,-44,.,104*
SMILES,LMP1 NFkB inh,N-glyco inh,PAX8 reporter,Shn3 inh set2,NSD2 inh,HIV Env fusion
C=CC(=O)N1C/C(=C/c2ccccc2)C(=O)/C(=C\c2ccccc2)C1,85*,-19,80*,97*,-1,79*
C[C@H](CO)N1C[C@H](C)[C@@H](CN(C)CC2CC2)Oc2ccc(NC(=O)c3ccncc3)cc2CC1=O,.,.,-30,.,.,24[16.7 µM]
O=C(Cc1ccccc1)NCCS(=O)c1ccc(Cl)cc1 (stereo not given),-3,-6,.,92*,2,.
S=C(Nc1ccc(OCc2ccccc2)cc1)Nc1cccc(Cl)c1Cl,74*,3,-13,-15,1,-8
COc1ccc(S(=O)(=O)N(C)C[C@H]2OCCCC[C@@H](C)Oc3ccc(NC(=O)NC4CCCCC4)cc3C(=O)N([C@@H](C)CO)C[C@@H]2C)cc1,.,.,35,.,.,-2[16.7 µM]
CNC[C@@H]1Oc2ccc(NC(=O)CCC(F)(F)F)cc2CC(=O)N([C@H](C)CO)C[C@@H]1C,.,.,12,.,.,9[16.7 µM]
CCCc1sc(N/N=C/c2ccccn2)nc1-c1ccc(F)cc1,63*,-12,.,77,.,.
COc1ccc(NC(=O)N(C)C[C@H]2OCCCC[C@@H](C)Oc3ccc(NS(=O)(=O)c4ccc(Cl)cc4)cc3C(=O)N([C@@H](C)CO)C[C@H]2C)cc1,.,.,0,.,.,5[16.7 µM]
C[C@@H]1CCCCO[C@@H](CN(C)C(=O)c2ccccc2)[C@H](C)CN([C@H](C)CO)C(=O)c2cc(NC(=O)Nc3ccc(C(F)(F)F)cc3)ccc2O1,.,.,102*,.,.,21[16.7 µM]
COc1ccccc1-c1ccc2c(c1)O[C@H](CN(C)S(=O)(=O)c1ccc(C)cc1)[C@H](C)CN([C@@H](C)CO)S2(=O)=O,.,.,16,.,.,43*[16.7 µM]
CC[n+]1ccc(/C=C/c2c[nH]c3ccccc23)cc1,11,1,75*,44,1,?
COc1ccc(/C=N/NC(=O)c2cccc(C(=O)N/N=C/c3ccc(OC)c(OC)c3)n2)cc1OC,.,1,0,-2,-1,6
O=C(CC1C(=O)NCCN1Cc1cccc(F)c1)NC1CCCCC1 (stereo not given),-3,1,.,76,1,91*
C[C@H](CO)N1C[C@H](C)[C@H](CN(C)C(=O)NC2CCCCC2)OCCCC[C@H](C)Oc2ccc(NC(=O)Nc3ccc(F)cc3)cc2C1=O,.,.,65*,.,.,-70[16.7 µM]
CC(C)Cn1c(N)c(C(=O)CSc2ccc3c(c2)OCCO3)c(=O)n(C)c1=O,39,-8,.,86*,.,98*
COc1ccc(/C=C/c2nc(S(=O)(=O)c3ccccc3)c(NCCCN(C)C)o2)cc1OC,10,-5,-14,13,-4,74*
C[C@H]1CN([C@@H](C)CO)C(=O)c2cc(NC(=O)CCCN(C)C)ccc2O[C@@H]1CN(C)S(=O)(=O)c1ccccc1,.,.,-3,.,.,-15[16.7 µM]
COc1ccc(-c2cc(C(=O)Nc3cc(OC)cc(C(=O)Nc4cccc(C(F)(F)F)c4)c3)[nH]n2)cc1,-13,-7,72*!,8,.,16
